About 83,000 compounds went through this panel and 20% of them were active in at least one assay; those are over-represented in the sample as a whole.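 Note: values are percent growth. 100 is the growth of untreated cells, values between 100 and 0 indicate rising inhibition; between -100 and 0 indicates cell death.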 The source made the active and inactive calls. The calls were made as follows: active = growth percent below 10; inactive = the rest.
test system: MDA-MB-435 melanoma; assay: NCI-60 one-dose screen, 48 h (100 = growth as untreated, 0 = no growth, -100 = all killed); settings: 10 µM unless noted

Row | Structure (SMILES) | growth
1 | CCOc1ccc(NC(=O)c2cc(OC)c(OC)c(OC)c2)cc1 | -10.9% (active)
2 | COc1cc(-c2cc(-c3ccc(Nc4ncnc5cc(Cl)ccc45)cc3)nc(N3CCN(C)CC3)n2)cc(OC)c1OC | 102% (inactive)
3 | COc1ccc(C/C(C)=C(\c2ccc(O)cc2)c2ccc(OCCN3CCCC3)cc2)cc1 | 103% (inactive)
4 | COC(=O)C1=C(C)NC(C)=C(C(=O)OCC(C)C)C1c1ccccc1[N+](=O)[O-] (stereo unspecified) | 54.8% (inactive)
5 | O=C1CC2C=CCN2C=C1NC(=O)C1CCCCC1 (stereo unspecified) | 102% (inactive)
6 | COc1ccc2nc3cc(Cl)ccc3c(NCCN)c2c1 | -90.2% (active)
7 | COc1cccc(/C=C2\COc3ccc(O)cc3C2=O)c1 | 52.8% (inactive)
8 | COC(c1ccc2ccccc2c1)C(C)C(F)F (stereo unspecified) | 96% (inactive)
9 | COc1ccc(-c2ccc(-c3ccc(C(=N)N)cn3)s2)cc1 | 97% (inactive)
10 | O=C1Nc2ccc(F)cc2/C1=C\c1nc(-c2ccccc2F)n2ccccc12 | 101% (inactive)
11 | CCN1C(=S)N(CC)C2C1NC(=S)N2/N=C/C=C/c1ccccc1OC (stereo unspecified) | -42.8% (active)
12 | COc1ccc2c(c1)c(-c1nonc1-c1c[nH]c3ccc(Br)cc13)cn2C | 6.34% (active)
13 | N#Cc1c(-c2ccccc2)c(C#N)c2c(C#N)c(N)nn2c1N | -39.6% (active)
14 | COc1cccc(Nc2ccnc3[nH]c4ccc([N+](=O)[O-])cc4c23)c1 | -24.4% (active)
15 | Clc1nn2c(Cn3cnc4c(NCc5ccccc5)ncnc43)nnc2c2ccccc12 | 30.6% (inactive)
16 | O=C1CCC(C(=O)NN(c2ccccc2)c2ccccc2)N1 (stereo unspecified) | 93.8% (inactive)

From PubChem BioAssay (NCI)
